Results filed as inconclusive are left out. Active and inactive are the calls of the source. How the source made its calls, unless noted: active means hit-call score of the fitted dose curve at least 0.9, where 1 is the maximum; inactive means score below 0.9.
Columns and labels:
[1] = CCTE_Mundy_HCI_Cortical_NOG_NeuriteLength: CCTE's Neurite Outgrowth Assay in rat cortical cells for Neurite Length, Mundy Lab (AID 2284213)
Procedure, shortened: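 Neurite length was read by high-content imaging of βIII-tubulin-labelled neurites in rat primary cortical cultures. Activity was fitted relative to DMSO.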

[2] = CCTE_Mundy_HCI_Cortical_Synap_Neur_Matur_NeuriteLength: CCTE's Synaptogenesis and Neurite Maturation Assay in rat cortical cells for Neurite Length, Mundy Lab (AID 2284214)
Procedure, shortened: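 Rat primary cortical cultures, AraC added DIV 5, dosed DIV 7 through DIV 12 […]. Fixed, MAP2/synaptophysin immunostained with Hoechst; neurite length by high-content imaging, fitted in positive direction versus DMSO.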

[3] = CCTE_Mundy_HCI_Cortical_Synap_Neur_Matur_NeuriteSpotCountPerNeuron: CCTE's Synaptogenesis and Neurite Maturation Assay in rat cortical cells for Neurite Spot Count per Neuron Count, Mundy Lab (AID 2284215)
Procedure, shortened: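 Rat primary cortical cells received AraC at DIV 5, then chemicals with a media change at DIV 7, and were fixed at DIV 12. Synaptophysin puncta on MAP2-stained neurites per neuron were counted by high-content imaging, fitted relative to DMSO.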

[4] = CCTE_Mundy_HCI_Cortical_Synap_Neur_Matur_SynapseCount: CCTE's Synaptogenesis and Neurite Maturation Assay in rat cortical cells for Synapse Count, Mundy Lab (AID 2284218)
Procedure, shortened: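 Rat primary cortical cultures, AraC at DIV 5, chemical dosing DIV 7 to DIV 12 (288.33 h). Fixed cells stained for MAP2, synaptophysin and Hoechst; synapses per neuron counted by high-content imaging, loss of signal versus DMSO.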

[5] = CCTE_Mundy_HCI_Cortical_Synap_Neur_Matur_NeuriteCount: CCTE's Synaptogenesis and Neurite Maturation Assay in rat cortical cells for Neurite Count, Mundy Lab (AID 2284222);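 further: exposure from day 7 to day 12 in vitro with readout at day 12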
Procedure, shortened: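 Rat primary cortical cells; AraC added at DIV 5, chemicals dosed with media change at DIV 7 through DIV 12. MAP2/synaptophysin/Hoechst immunostaining, high-content imaging of neurite number; fitted relative to DMSO.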

[6] = CCTE_Mundy_HCI_Cortical_Synap_Neur_Matur_CellBodySpotCount: CCTE's Synaptogenesis and Neurite Maturation Assay in rat cortical cells for Cell Body Spot Count, Mundy Lab (AID 2284223)
Procedure, shortened: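 Rat primary cortical cultures received AraC at DIV 5 to arrest glia, were dosed with chemical at DIV 7 with media change, and were fixed at DIV 12 (288.33 h). Synaptophysin puncta on MAP2-positive cell bodies per neuron were counted by high-content imaging versus DMSO.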

[7] = CCTE_Mundy_HCI_hNP1_Pro_ResponderAvgInten: CCTE's Proliferation Assay in human neuroprogenitor cells, Mundy Lab (AID 2284224; active means hit-call score of the fitted dose curve at least 0.9, where 1 is the maximum;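 further: human neural progenitor cells hNP1 derived from WA09 embryonic stem cells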)
Procedure, shortened: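 Proliferation read as average intensity of BrdU-positive cells, imaged at 26.25 h post-dosing: chemical exposure started after 40–44 h culture, BrdU during final 4 h, paraformaldehyde fixation. Positive-direction fit relative to DMSO.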

[8] = CCTE_Mundy_HCI_Cortical_NOG_NeuronCount: CCTE's Neurite Outgrowth Assay in rat cortical cells for Neuron Count, Mundy Lab (AID 2284236; active means hit-call score of the fitted dose curve at least 0.9, where 1 is the maximum;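 further: neurons counted by imaging betaIII-tubulin and Hoechst stained cortical cells; cells exposed to compound for about 48 hours before fixation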)
Procedure, shortened: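 Read-out: neuron number by high-content imaging of betaIII-tubulin (Alexa Fluor-488) and Hoechst-labelled rat primary cortical cells.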

[9] = CCTE_Mundy_HCI_Cortical_NOG_BPCount: CCTE's Neurite Outgrowth Assay in rat cortical cells for Branch Point Count, Mundy Lab (AID 2284237)
Procedure, shortened: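 Measured 50.33 h after dosing, this morphology endpoint uses rat primary cortical cultures labelled for betaIII-tubulin. Branch points are quantified by high-content imaging, with DMSO as negative control and baseline.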

[10] = CCTE_Mundy_HCI_hNP1_Casp3_7: CCTE's Caspase-Glo 3/7 Assay in human neuroprogenitor cells for Apoptosis, Mundy Lab (AID 2284240)
Procedure, shortened: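 Luminescent caspase-3/7 readout, 26.5 h post-dose, in human neural progenitor cells from WA09 embryonic stem cells. Cells grew 40–44 h at 37 °C, 5% CO2 before chemical addition. Activity analysed as signal increase over DMSO baseline.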

[11] = CCTE_Mundy_HCI_hNP1_CellTiter: CCTE's Cell Titer-Glo 2 Assay in human neuroprogenitor cells for Viability, Mundy Lab (AID 2284241; active means hit-call score of the fitted dose curve at least 0.9, where 1 is the maximum)
Procedure, shortened: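 Viability read as luminescent ATP content (CellTiter-Glo, 30 min room temperature) twenty-four hours after dosing, relative to DMSO. Cells: WA09-derived hNP1 neuroprogenitors on poly-L-ornithine/laminin, plated 40 to 44 hours before chemical.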

[12] = IUF_NPC2c_oligodendrocyte_migration_120hr: Leibniz Research Institute for Environmental Medicine (IUF) 120-hour Neural Progenitor Cell Migration Assay for Oligodendrocyte Migration (NPC2c) (AID 2284297);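 further: O4-positive oligodendrocyte migration distance divided by radial glia migration distance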
Procedure, shortened: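 Human fetal cortex-derived neural progenitor spheres (0.3 mm) were plated on poly-D-lysine/laminin in N2 differentiation medium and exposed to 7 concentrations for 120 h, with half-medium renewal at day 3. Oligodendrocyte migration distance was normalized to radial glia migration, relative to DMSO.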

[13] = IUF_NPC2a_radial_glia_migration_120hr: Leibniz Research Institute for Environmental Medicine (IUF) 120-hour Neural Progenitor Cell Migration Assay for Radial Glia Migration (NPC2a) (AID 2284298)
Procedure, shortened: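 Single 0.3 mm primary human fetal-cortex (GW 16-19) NPC spheres were plated on poly-D-lysine/laminin in N2 differentiation medium and exposed from day 0 for 120 h, half-medium refreshed day 3. Migration distance came from Hoechst nuclei-density imaging, relative to DMSO.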

[14] = IUF_NPC2a_radial_glia_migration_72hr: Leibniz Research Institute for Environmental Medicine (IUF) 72-hour Neural Progenitor Cell Migration Assay for Radial Glia Migration (NPC2a) (AID 2284299)
Procedure, shortened: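 Human fetal neural progenitor spheres (0.3 mm) plated on poly-D-lysine/laminin in N2 differentiation medium and exposed from day 0 at 7 concentrations; radial glia migration distance from sphere edge measured at 72 h on brightfield images, mean of four directions, vs DMSO.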

[15] = IUF_NPC2b_neuronal_migration_120hr: Leibniz Research Institute for Environmental Medicine (IUF) 120-hour Neural Progenitor Cell Migration Assay for Neuron Migration (NPC2b) (AID 2284300)
Procedure, shortened: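 Primary human fetal cortex neural progenitor spheres (0.3 mm) plated on poly-D-lysine/laminin in N2 differentiation medium, exposed 120 h with half-medium refresh at day 3. TUBB3-stained neuron distance from sphere core, normalized to radial glia migration, versus DMSO.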

[16] = IUF_NPC3_neuronal_differentiation_120hr: Leibniz Research Institute for Environmental Medicine (IUF) 120-hour Neuronal Differentiation Assay (NPC3) (AID 2284301)
Procedure, shortened: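 Human fetal (GW 16-19) neural progenitor spheres (0.3 mm) plated on poly-D-lysine/laminin in N2 differentiation medium, exposed 120 h at 37C with half-medium renewal day 3; 7 concentrations. TUBB3+ cells as % of Hoechst nuclei, CNN-identified; DMSO baseline.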

[17] = IUF_NPC4_neurite_length_120hr: Leibniz Research Institute for Environmental Medicine (IUF) 120-hour Neuronal Morphology Assay for Neurite Length (NPC4) (AID 2284302)
Procedure, shortened: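 Human fetal neural progenitor spheres (0.3 mm) plated on poly-D-lysine/laminin in N2 differentiation medium, exposed from day 0 for 120 h with half-medium refresh at day 3, 37C. Mean neurite length (um) of TUBB3-positive neurons from skeletonized immunostaining images; DMSO ≤0.1%.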

[18] = IUF_NPC4_neurite_area_120hr: Leibniz Research Institute for Environmental Medicine (IUF) 120-hour Neuronal Morphology Assay for Neurite Area (NPC4) (AID 2284305; active means hit-call score of the fitted dose curve at least 0.9, where 1 is the maximum)
Procedure, shortened: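 Human fetal neural progenitor spheres (0.3 mm) plated on poly-D-lysine/laminin in N2 differentiation medium, exposed 120 h (7 concentrations, DMSO ≤0.1%, half-medium refresh day 3). Fixed, TUBB3 immunostained; mean neurite area per neuron by Omnisphero skeletonization.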

[19] = IUF_NPC2-5_cytotoxicity_72hr: Cytotoxicity Assessment at 72 hours in the Leibniz Research Institute for Environmental Medicine (IUF) Neural Progenitor Cell Migration and Differentiation Assay for Cytotoxicity (NPC2-5) (AID 2284306; active means hit-call score of the fitted dose curve at least 0.9, where 1 is the maximum;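 further: LDH release into supernatant measured by resorufin fluorescence marking membrane damage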)
Procedure, shortened: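 Human fetal primary neural progenitor spheres (0.3 mm) plated on poly-D-lysine/laminin in N2 differentiation medium, exposed from day 0 at 37C. LDH-dependent resazurin-to-resorufin fluorescence in supernatant at 72 h; 7 concentrations, DMSO at most 0.1%.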

[20] = IUF_NPC2-5_cytotoxicity_120hr: Cytotoxicity Assessment at 120 hours in the Leibniz Research Institute for Environmental Medicine (IUF) Neural Progenitor Cell Migration and Differentiation Assay (NPC2-5) (AID 2284307; active means hit-call score of the fitted dose curve at least 0.9, where 1 is the maximum)
Procedure, shortened: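 Human fetal neural progenitor spheres (0.3 mm, GW 16-19 cortex) were plated on poly-D-lysine/laminin in N2 differentiation medium and exposed for 120 h, with half-medium refresh at day 3. LDH release into supernatant was read by resorufin fluorescence.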

[21] = IUF_NPC2-5_cell_number_120hr: Cell Number Assessment at 120 hours in the Leibniz Research Institute for Environmental Medicine (IUF) Neural Progenitor Cell Migration and Differentiation Assay (NPC2-5) (AID 2284308);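 further: count of Hoechst-stained nuclei in migration zone around plated human neural progenitor spheres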
Procedure, shortened: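 Primary human fetal neural progenitor spheres (GW 16-19, 0.3 mm) plated on poly-D-lysine/laminin in N2 differentiation medium, exposed from day 0 for 120 h with half-medium refresh at day 3; Hoechst-positive nuclei counted in migration area versus DMSO control.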

[22] = IUF_NPC1_cytotoxicity_72hr: Cytotoxicity Assessment at 72 hours in the Leibniz Research Institute for Environmental Medicine (IUF) Neural Progenitor Cell Proliferation Assay (NPC1) (AID 2284332; active means hit-call score of the fitted dose curve at least 0.9, where 1 is the maximum;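 further: rising LDH signal means more cytotoxicity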)
Procedure, shortened: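 Human fetal neural progenitor spheres (0.3 mm) in EGF/FGF proliferation medium, 37C, exposed 72 h without renewal. LDH release in supernatant read by resorufin fluorescence; gain of signal scored relative to dynamic range.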

[23] = CCTE_Mundy_HCI_iCellGluta_NOG_NeuronCount: CCTE's Neurite Outgrowth Assay in iCellGluta cells for Neuron Count, Mundy Lab (AID 2284340; active means hit-call score of the fitted dose curve at least 0.9, where 1 is the maximum;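 further: cells fixed about 48 h after compound addition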)
Procedure, shortened: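 Neuron count read by automated high-content imaging of Hoechst 33342 and betaIII-tubulin/Alexa Fluor-488 labelling in human iPSC glutamatergic neurons. Activity fitted relative to DMSO.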

Measured: outcome

CC(C)c1nn(C(=O)NC(C)(C)C)c(=O)n1N
inactive: [1] | [2] | [3] | [4] | [5] | [6] | [7] | [8] | [9] | [10] | [11] | [12] | [13] | [14] | [15] | [16] | [17] | [18] | [19] | [20] | [21] | [22] | [23]

— PubChem BioAssay (EPA / NIEHS)
